# From PubChem BioAssay
# The list is not random: actives were taken first. Their share in the collection is about 2.3%.
# Mcl1-Noxa inh = disrupts binding of human Mcl-1 to Noxa peptide | Q07820 | TR-FRET Mcl-1/Noxa peptide binding, 2 h | inhibition, % at 21.7 µM | hit rate 1.5% among 220,000;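 active = compounds that cut the protein-peptide binding signal by more than 50% relative to plate controls in a single-dose test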;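 also: His-tagged Mcl-1 with rhodamine Noxa BH3 peptide and terbium anti-His antibody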
# Target sequence (Q07820 whole entry, looked up): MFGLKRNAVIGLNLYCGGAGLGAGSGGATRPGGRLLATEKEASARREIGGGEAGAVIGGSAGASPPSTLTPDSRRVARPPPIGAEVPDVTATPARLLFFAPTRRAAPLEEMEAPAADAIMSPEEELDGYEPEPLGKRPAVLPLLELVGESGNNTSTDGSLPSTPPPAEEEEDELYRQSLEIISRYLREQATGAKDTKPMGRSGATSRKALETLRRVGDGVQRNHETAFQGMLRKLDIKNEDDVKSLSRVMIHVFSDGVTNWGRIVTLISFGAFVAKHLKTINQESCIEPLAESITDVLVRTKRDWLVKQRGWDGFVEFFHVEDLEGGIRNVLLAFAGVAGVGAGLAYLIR
# Bim-Mcl-1 = disrupts Bim peptide binding to human Mcl-1. inhibition, % at 10 µM. Q07820. AID 1009. hit rate 0.1% among 190,000. Bead-based flow cytometry, Bim peptide-Mcl-1 binding; in the data active = inhibition above about 40%
# GLD-1 RNA inh = GLD-1-TGE RNA interaction inhibition (C. elegans); hit rate 0.44% among 320,000; inhibition, % at 5.96 µM; purified GLD-1 + fluorescein TGE RNA, fluorescence polarization; Q17339;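 active = percent inhibition above a per-plate cutoff, the plate mean of test compounds plus 3 SD, cut at about 30% in these data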
# MCL1-BIM inh = disrupts human MCL1 binding to BIM-BH3 peptide | GST-MCL1 / FITC-Bim-BH3 fluorescence polarization | inhibition, % at 10.9 µM | AID 2057 | hit rate 0.68% among 320,000;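 active = inhibition above the mean inhibition of all tested compounds plus 3 SD, set per campaign, cut at about 40% in these data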;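 also: higher means more loss of mP so more displacement of Bim peptide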
# Mcl1-Bid inh = Mcl-1/Bid interaction inhibition | Q07820 | TR-FRET Mcl-1/Bid-Dy647 peptide binding, 1536-well | inhibition, % at 21.7 µM | hit rate 0.97% among 220,000;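 active = compounds that cut the binding signal by more than half at the single screening dose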;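 also: His-tagged Mcl-1 with europium anti-His antibody binding Bid BH3 peptide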
# BCLXL inh = inhibitors of human Bcl-xL; Q07817; GST-Bcl-xL / FITC-Bim BH3 peptide fluorescence polarization; inhibition, % at 10.9 µM; hit rate 0.7% among 320,000; AID 2129;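 active = inhibition above the mean of all tested compounds plus 3 SD, cutoff set per campaign, cut at about 30% in these data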;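 also: inhibitors lower millipolarization by displacing the labeled peptide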
# Numbers stand for hits; 0 = inactive; - = not tested or not shown.
SMILES,Mcl1-Noxa inh,Bim-Mcl-1,GLD-1 RNA inh,MCL1-BIM inh,Mcl1-Bid inh,BCLXL inh
CC(NC(=O)c1cc(F)c(F)cc1Cl)C1CC2CCC1C2 (stereo unspecified),-,-,0,0,-,41
CCC1(C)NC(=O)N(CC(=O)Nc2sc3c(c2C(=O)OC)CCCCC3)C1=O (stereo unspecified),0,0,0,0,0,0
Cc1nn(C)cc1C1C2=C(CC(C)(C)CC2=O)N(c2ccccc2)C2=C1C(=O)CC(C)(C)C2,0,0,0,0,0,0
O=C(O)C1=C[C@H](C2CC2)C[C@H](OCCCCO)O1,0,44,0,0,0,0
Cc1cc(C)cc(N(C(C)C(=O)N2CCOCC2)S(C)(=O)=O)c1 (stereo unspecified),0,0,0,0,52.9,0
CC(C)C1Nc2ccc(S(N)(=O)=O)cc2C2C=CCC21 (stereo unspecified),0,0,0,0,0,0
NNC(=O)COc1ccccc1F,0,47,0,0,0,0
COc1ccc(C(=O)NNC2=NC(C)(C)Cc3ccccc32)cc1,0,0,0,0,0,0
CC(C)(C)C(=O)NC1CCN(S(C)(=O)=O)CC1,0,0,0,0,58.2,0
O=C(NC1CC1)C1=C[C@@H](c2c[nH]c3ccccc23)C[C@@H](OCc2ccc(CO)cc2)O1,0,-,0,0,0,38.8
Cc1cccc(-n2c(CNC(=O)COc3ccccc3)nnc2SCC(=O)Nc2nccs2)c1,0,0,0,0,0,0
CN(CCOc1ccccc1)C(=O)c1cc([N+](=O)[O-])cc([N+](=O)[O-])c1,0,0,0,0,0,0
O=C(CCN1CCN(c2ccccc2)CC1)N/N=C/c1ccc(O)c(O)c1O,77,0,-,-,0,-
CCOc1ccc(OCC)c(NC(=O)CN2CCN(c3ccc(C)cc3C)CC2)c1,0,0,0,0,51,0
COc1ccc(NC(=O)N(C)C[C@H]2Oc3ccc(NS(=O)(=O)c4cccs4)cc3C(=O)N([C@H](C)CO)C[C@@H]2C)cc1,-,-,0,-,-,-
O=C(CN1C(=O)NC2(CCc3ccccc3C2)C1=O)Nc1ccc(F)cc1 (stereo unspecified),0,0,0,0,88,0
CCOC(=O)Cc1csc(NC(=O)c2sc3nc4c(C)cc(C)cc4cc3c2N)n1,64,0,0,0,0,0
COCCN(CCOC)S(=O)(=O)c1ccc(C(=O)Nc2c(C)n(C)n(-c3ccccc3)c2=O)cc1,102,-,0,0,0,0
COc1cccc(/C=N/NC(=O)c2cc3c(OC)cccc3[nH]2)c1O,59.0,0,0,0,0,0
Cc1cc(-c2ccc(/C=N/n3cnnc3)o2)c(C)c([N+](=O)[O-])c1,-,-,0,0,-,0
COc1ccc(N/C(=C(/C(Cl)=C(Cl)Cl)[N+](=O)[O-])n2nnc3ccccc32)cc1,0,0,0,41.2,91.4,39.2
COc1nccnc1NS(=O)(=O)c1ccc(NC(=O)c2ccccc2Br)cc1,-,-,0,0,-,0
COC(=O)c1ccc(C2Nc3ccc(/C(C)=N/NC(=O)C(OC)c4ccccc4)cc3C3C=CCC32)cc1 (stereo unspecified),-,0,0,61,-,34
O=C(NC1CC1)c1cccc2c1C(=O)c1ccc(N3CCC(Cc4ccccc4)CC3)cc1S2(=O)=O,-,-,44.6,-,-,-
O=c1c(C(c2ccc(O)cc2)c2c(O)nc3n(c2=O)CCCS3)c(O)nc2n1CCCS2,52,0,0,0,0,0
